# According to PubChem BioAssay AID1347170 (National Center for Advancing Translational Sciences (NCATS), 2019):
# Inconclusive results are not listed. Active and inactive are the calls of the source. Calls come from the whole dose curve; as a rule, active = well fitted cell-killing curve with a large enough effect; inconclusive = small, poorly fitted or top-dose-only effect, or another doubt; inactive = flat fitted curve, though single readings scatter.
# Assay: Vero cells viability counterscreen for qRT-PCR qHTS assay of selected Zika virus inhibitors
# Settings: CellTiter-Glo ATP luminescence, 24 h; series mostly up to 41.8 µM; activity change, negative = cytotoxicity: at the top concentration
# Source text: Assay Submitters (PI): Avindra Nath, Ph.D., National Institute of Neurological Disorders and Stroke (NINDS), Bethesda, MD Radhakrishnan Padmanabhan, Ph.D., Georgetown University (GU), Washington D.C. Zika Virus causes congenital defects, including microcephaly and is associated with Guillain-Barre syndrome, eningoencephalitis and myelitis in infected adult. […] Using a target-based approach, we hope to establish a screening paradigm to uncover novel, cell-active NS2B-NS3 protease (Zika Virus) specific inhibitors from NCATS' collection of small molecules using qHTS. […] Four assay panel was created to identify potential Zika Virus inhibitors. Namely, (1) GU unlinked NS2B-NS3 AMC tagged protease qHTS, (2) GU unlinked NS2B-NS3 Rhodamine tagged protease qHTS, (3) NINDS linked NS2B-NS3 AMC tagged protease qHTS, (4) NINDS linked NS2B-NS3 Rhodamine tagged protease qHTS. Inhibitors of the Zika virus primary screens are confirmed using qRT-PCR secondary assays, mCherry orthogonal assay, and Vero cells viability counterscreen. Cytotoxic compounds identified in the Vero cell viability counterscreen were excluded from the list of potential Zika virus inhibitors. Early Translation Branch (ETB) National Center for Advancing Translational Sciences (NCATS), Rockville, MD National Institute of Health (NIH), Bethesda, Maryland
# Vero Cell Viability Assay: Vero cell cytotoxicity was determined using a luminescent readout with CellTiter Glo reagent (Promega, Madison, WI), which is based on measuring the ATP content within cells. Briefly, 4 uL of Vero cells at 2.5 x 10^5 cells/mL in DMEM containing 4% FBS were dispensed into 1536-well solid bottom tissue treated white plate using a Multidrop Combi dispenser (Thermo Scientific). Plates were incubated at 37 degrees C, 95% humidity, and 5% CO2 overnight to allow for cell attachment. Compounds were dissolved in DMSO at different concentrations and transferred via pintool (Wako Automation), for a final concentration of 57 uM - 0.029 uM. Plates were again incubated for 24 hours, followed by a 2 uL addition of CellTiter Glo. Finally, plates were incubated for 30 minutes at 37 degrees C and 5% CO2 before being read on a ViewLux (Perkin Elmer) for luminescence.
row,Compound,"activity change, negative = cytotoxicity"
1,CC(=O)c1c(O)c(C)c(O)c(Cc2c(O)c3c(c(C(=O)/C=C/c4ccccc4)c2O)OC(C)(C)C=C3)c1O,7.22% (inactive)
2,CN(C)[C@@H]1C(=O)C(C(N)=O)=C(O)[C@@]2(O)C(=O)C3=C(O)c4c(O)cccc4[C@@](C)(O)[C@H]3C[C@@H]12,-3.72% (inactive)
3,O=C1OC(c2ccc(O)c(S(=O)(=O)O)c2)(c2ccc(O)c(S(=O)(=O)O)c2)c2c(Br)c(Br)c(Br)c(Br)c21,-4.94% [at 31.5 µM] (inactive)
4,CCCCCOc1cc2c(cc1-c1cc(/C=C/C(=O)O)ccc1O)C(C)(C)CCC2(C)C,-8.19% (inactive)
5,CN(C)[C@@H]1C(=O)C(C(N)=O)=C(O)[C@@]2(O)C(=O)C3=C(O)c4c(O)ccc(Cl)c4[C@@](C)(O)[C@H]3C[C@@H]12,-4.34% (inactive)
6,Oc1c(Cl)c(Cl)c(Cl)c(Cl)c1Cl,-6.7% (inactive)
7,O=C(Nc1ccc(Br)cc1)c1cc(Br)cc(Br)c1O,-2.96% [at 31.5 µM] (inactive)
8,C[C@]12CC[C@@H]3c4ccc(OC(=O)N(CCCl)CCCl)cc4CC[C@H]3[C@@H]1CC[C@@H]2O,1.61% (inactive)
9,Cc1cc(SCc2sc(-c3ccc(C(F)(F)F)c(F)c3)nc2C)ccc1OCC(=O)O,-17.4% [at 83.7 µM] (inactive)
